Reference: paper PMC4552634, “A New Set of Chemical Starting Points with Plasmodium falciparum Transmission-Blocking Potential for Antimalarial Drug Discovery” (PLoS ONE, 2015)
The whole screen tested about 13,000 compounds, of which about 3,200 (25%) showed an effect of 50% or more. The list shows a part of the results.

These compounds were tested on P. falciparum stage V gametocytes. Conditions: 48 h, 5 µM; inhibitor.
Parameters: BacTiter-Glo ATP luminescence viability of purified stage V gametocytes in 384-well plates, per cent inhibition versus DMSO

Compared with COc1ccc2nccc(N3CCN(CCNCc4ccc5c(n4)NC(=O)CO5)CC3)c2n1 [TCMDC-141968], COc1ccc2nc3cc(Cl)ccc3c(NCCN3CCN(C)CC3)c2c1 [TCMDC-137476] is higher in “% Inhibition” value: 1.504% for the first, 105% for the second.

Going from Cc1cc(NCC(C)C)c2[nH]nc(-c3ccccc3)c2n1 [TCMDC-131557] to Cc1ccc2nc3ccccc3c(NCCN3CCN(C)CC3)c2c1 [TCMDC-138018], the “% Inhibition” value rises from -38.79% to 95.43%.

Going from CC(=O)c1c(Cc2ccccc2Cl)c[nH]c1C [TCMDC-125433] to CCOC(=O)C1=C(C)NC2=C(C(=O)CC(C)(C)C2)C1c1ccc(Cl)cc1 (stereo not shown) [TCMDC-123497], the “% Inhibition” value rises from -14.2% to 10%.

First: CC(C)COc1cc(C(=O)Nc2cnc3ccccc3c2)ccc1[N+](=O)[O-] [TCMDC-139142]
Second: O=[N+]([O-])c1ccccc1/C=N/Nc1ccnc2cc(Cl)ccc12 [TCMDC-123965]
The “% Inhibition” value of the first is higher: 13.84% for the first, -67.83% for the second.

Going from COc1ccc(CNC(=O)NC2CCN(c3ccnc(Nc4ccc(F)cc4)n3)CC2)cc1 [TCMDC-133631] to COc1ccc(NC(=O)NC2CCN(CCCCCNC(=O)/C=C/c3ccc(Cl)c(Cl)c3)CC2)cc1 [TCMDC-135709], the “% Inhibition” value falls from 1.923% to -22.99%.

Compared with OC(CNC12CC3CC(CC(C3)C1)C2)c1cccc(C(F)(F)F)c1 (stereo not shown) [TCMDC-131509], COc1ccc2nccc([C@@H](O)CN3CCC(NC(=O)c4ccc(C5(C(F)(F)F)N=N5)cc4)CC3)c2c1 [TCMDC-141324] is higher in “% Inhibition” value: -56.01% for the first, -7.709% for the second.

Going from CCc1ccc(-n2cc(C(=O)c3cc(Br)ccc3O)cc(C#N)c2=O)cc1 [TCMDC-125186] to COc1ccc2nc3cc(Cl)ccc3c(Nc3ccc(C(=O)O)cc3)c2c1.Cl [TCMDC-138029], the “% Inhibition” value rises from 9.775% to 43.24%.

Compared with CCCCOc1ccc(/C=C/c2ccc(-c3c(C)[nH]c(C)c(Cl)c3=O)s2)cc1 [TCMDC-136086], O=C(/C=C/c1ccc(Cl)c(Cl)c1)NCCCCCN1CCC(NC(=O)Nc2ccc(OC(F)F)cc2)CC1 [TCMDC-135722] is lower in “% Inhibition” value: 60.63% for the first, -13.06% for the second.

First: O=C(/C=C/c1ccc(Cl)c(Cl)c1)NCCCCCN1CCC(NC(=O)Nc2ccc(Oc3ccccc3)cc2)C1 (stereo not shown) [TCMDC-139528]
Second: O=C(/C=C/c1ccc(Cl)c(Cl)c1)NCCCCCN1CC[C@H](NC(=O)Nc2ccc(Oc3ccccc3)cc2)C1 [TCMDC-139512]
The “% Inhibition” value of the first is lower: -43.31% for the first, 98.95% for the second.

First: CC(C)c1ccc(NC(=O)N[C@H]2CCN(CCCCCNC(=O)/C=C/c3ccc(Cl)c(Cl)c3)C2)cc1 [TCMDC-139510]
Second: CC(C)c1ccc(NC(=O)NC2CCN(CCCCCNC(=O)/C=C/c3ccc(Cl)c(Cl)c3)CC2)cc1 [TCMDC-139389]
The “% Inhibition” value of the first is higher: 104.6% for the first, -3.81% for the second.

First: CN(CCCCCN1CCC(NC(=O)Nc2ccc(C(F)(F)F)cc2)C1)C(=O)/C=C/c1ccc(Cl)c(Cl)c1 (stereo not shown) [TCMDC-139531]
Second: CC(C)c1ccc(NC(=O)NC2CCN(CCCCCN(C)C(=O)/C=C/c3ccc(Cl)c(Cl)c3)C2)cc1 (stereo not shown) [TCMDC-139530]
The “% Inhibition” value of the first is higher: 79.06% for the first, -5.21% for the second.

First: COc1ccccc1NC(=O)NC1CCN(CCCCCNC(=O)/C=C/c2ccc(Cl)c(Cl)c2)CC1 [TCMDC-139385]
Second: COc1ccc(NC(=O)NC2CCN(CCCCCNC(=O)/C=C/c3ccc(Cl)c(Cl)c3)C2)c(OC)c1 (stereo not shown) [TCMDC-139525]
The “% Inhibition” value of the first is lower: -13.68% for the first, 95.6% for the second.

Compared with O=C(/C=C/c1ccc(Cl)c(Cl)c1)NCCCCCN1CCC(NC(=O)Nc2ccc(Cl)c(Cl)c2)CC1 [TCMDC-139387], CCOC(=O)c1ccc(NC(=O)NC2CCN(CCCCCNC(=O)/C=C/c3ccc(Cl)c(Cl)c3)C2)cc1 (stereo not shown) [TCMDC-139526] is higher in “% Inhibition” value: -30.31% for the first, 12.95% for the second.

Compared with CN(CCCCCN1CCC(NC(=O)Nc2ccc(Oc3ccccc3)cc2)C1)C(=O)/C=C/c1ccc(Cl)c(Cl)c1 (stereo not shown) [TCMDC-139532], CCOC(=O)c1ccc(NC(=O)N[C@H]2CCN(CCCCCNC(=O)/C=C/c3ccc(Cl)c(Cl)c3)C2)cc1 [TCMDC-139511] is higher in “% Inhibition” value: -7.519% for the first, 97.51% for the second.

Compared with CN1CCN(c2cc(NC(=O)Nc3ccc(-c4ccncc4)c(Cl)c3)ccc2Br)CC1 [TCMDC-139221], CN1CCCc2ccc(NC(=O)Nc3ccc(Cl)c(Cl)c3)cc2C1 [TCMDC-133732] is lower in “% Inhibition” value: 36.17% for the first, -5.496% for the second.

Going from COc1cc(OC)cc(-c2nc3c(C#N)c(OCCN(C)C)ccc3[nH]2)c1 [TCMDC-133764] to Cc1ccc2[nH]c3c(NCCN(C)C)ncnc3c2c1 [TCMDC-124581], the “% Inhibition” value falls from 10.97% to -20.4%.

Going from CCNc1cc(C(=O)N[C@@H](Cc2ccccc2)[C@H](O)CNC2CCC(F)(F)CC2)c(F)c(N2CCCCS2(=O)=O)c1 [TCMDC-135448] to O=C(N[C@@H](CC1CCCCC1)C(=O)NCCN1CCCC1)c1ccc(O)c(-c2ccc(Cl)c(Cl)c2)c1 [TCMDC-140830], the “% Inhibition” value falls from 35.59% to 4.598%.

Compared with COc1ccc2nc3cc(Cl)ccc3c(NCCc3ccccc3)c2c1.Cl [TCMDC-137665], COc1ccc2nc3cc(Cl)ccc3c(NCCCN3CCNCC3)c2c1 [TCMDC-137580] is higher in “% Inhibition” value: -3.627% for the first, 104.3% for the second.

Going from CCN1CCN(CCCNc2ccnc3cc(Cl)ccc23)CC1 [TCMDC-137588] to CCN1CCN(CCCNc2c3ccc(Cl)cc3nc3ccc(O)cc23)CC1 [TCMDC-137583], the “% Inhibition” value rises from 6.527% to 70.77%.

First: COc1ccc2nc3cc(Cl)ccc3c(NCCCCN3CCNCC3)c2c1 [TCMDC-137578]
Second: CCN1CCN(CCCNc2c3ccc(Cl)cc3nc3ccc(OC)cc23)CC1 [TCMDC-137586]
The “% Inhibition” value of the first is higher: 99.69% for the first, 86.55% for the second.

Going from COc1ccc2nc3ccccc3c(NCCN3CCN(C)CC3)c2c1 [TCMDC-138017] to CCOC(=O)N1CCN(CCCNc2c3ccc(Cl)cc3nc3ccc(OC)cc23)CC1 [TCMDC-137480], the “% Inhibition” value falls from 69.17% to 40.55%.

For CCOC(=O)N1CCN(CCCCNc2c3ccc(Cl)cc3nc3ccc(OC)cc23)CC1.Cl [TCMDC-137579], the “% Inhibition” value was 70.35%.
